According to PubChem BioAssay (EPA / NIEHS):
Some structures have more than one record in an assay (separate samples or runs), and their calls can disagree. Active and inactive are the calls of the source. Rule for the calls: active = hit-call score of the fitted dose curve at least 0.9, where 1 is the maximum; inactive = score below 0.9.

The compounds below were run on Interferon-gamma inducible Protein 10 (IP10), CXCL10 (gene 3627) (assay: BSK_hDFCGF_IP10: BioMAP Diversity Plus: hDFCGF Assay for Interferon-gamma inducible Protein 10 (IP10) Biomarker Activity (AID 2283053)). Conditions: primary human foreskin fibroblasts; actives raise or lower the signal.
Experimental: BSK_hDFCGF is a cell-based, multiplexed-readout assay that uses foreskin fibroblast, a human skin primary cell, with measurements taken at 24 hours after chemical dosing in a 96-well plate.BSK_hDFCGF_IP10 is an assay component measured in the BSK_hDFCGF assay. It measures IP-10 antibody related to regulation of gene expression using ELISA technology.Data from the assay component BSK_hDFCGF_IP10 was analyzed into 1 assay endpoint. This assay endpoint, BSK_hDFCGF_IP10, was analyzed with bidirectional fitting relative to DMSO as the negative control and baseline of activity. Using a type of binding reporter, gain or loss-of-signal activity can be used to understand changes in the signaling as they relate to the gene CXCL10. Furthermore, this assay endpoint can be referred to as a primary readout, because this assay has produced multiple assay endpoints where this one serves a signaling function. To generalize the intended target to other relatable targets, this assay endpoint is annotated to the cytokine intended target family, where the subfamily is chemotactic factor.
The levels of cell surface (or secreted, indicated by the prefix "s") biomarker endpoints were measured by ELISA. Overt cytotoxicity to cells in confluent adherent cultures (all systems other than the BT system) was assessed by measuring total protein levels using sulforhodamine B (SRB) staining in parallel cultures at the time of biomarker measurements, indicated as SRB endpoints. For proliferation assays for adherent cell types, individual cell types are cultured at sub-confluence and relative cell numbers quantified by SRB staining at time points optimized for each system (48 h: 3C and CASM3C systems; 72 h: BT and HDF3CGF systems; 96 h: SAg system). SRB was performed by staining cells with 0.1% SRB after fixation with 10% TCA and reading wells at 560 nm.Viability and proliferation of PBMC (T cells) was quantified by Alamar Blue reduction for the SAg and BT systems. For PBMC viability (referred to as PBMC Cytotoxicity within the assay endpoint names), cells were plated (75,000/well in a 96-well plate) and then chemical samples added for 1 h before addition of activators, SEB and TSST-1 (20 ng/mL final concentration each). Cells were incubated for 90 h. Then, Alamar Blue (20 uL/well) (Invitrogen, Cat DAL1100) was added for 6 h, and the plates were read with a fluorescence microplate reader at 546/580 nm (excitation/emission). For PBMC proliferation, cells were plated and activated as above but incubated for only 16 h prior to addition of Alamar Blue. Plates were read after 6 h.

| SMILES | outcome | AC50 |
| --- | --- | --- |
| NC(=O)C(F)(F)C(F)(F)C(F)(F)C(F)(F)C(F)(F)C(F)(F)C(F)(F)F | inactive |  |
| O=C(c1ccccc1)c1ccc(O)cc1O | inactive |  |
| C=CC(=O)OCC(F)(F)C(F)(F)C(F)(F)C(F)(F)C(F)(F)C(F)(F)C(F)(F)C(F)F | inactive | 28.8 µM (active) |
| NC(=O)C(F)(F)C(F)(F)C(F)(F)F | inactive |  |
| Cc1cnccn1 | inactive |  |
| NC(=O)C(F)(F)C(F)(F)C(F)(F)C(F)F | inactive |  |
| FC(F)(F)C(F)(F)C(F)(F)C(F)(F)C(F)(F)C(F)(F)C(F)(F)CCI | inactive | 2.45 µM (active) |
| FC(F)(F)C(F)(F)C(F)(F)C(F)(F)C(F)(F)C(F)(F)CC[Si](Cl)(Cl)Cl | inactive |  |
| O=C(O)C(F)(F)C(F)(F)C(F)(F)C(F)(F)C(F)(F)C(F)(F)C(F)F | inactive | 8.52 µM (active) |
| Nc1cc([N+](=O)[O-])cc(Cl)c1O | inactive |  |
| O=C(O)CCC(F)(F)C(F)(F)C(F)(F)F | inactive |  |
| OCCCCC(F)(F)C(F)(F)C(F)(F)C(F)(F)F | inactive |  |
| OCC(O)CC(F)(F)C(F)(F)C(F)(F)C(F)(F)F (stereo not given) | inactive |  |
| NCC(F)(F)C(F)(F)C(F)(F)C(F)(F)C(F)(F)C(F)(F)C(F)(F)C(F)(F)F | inactive |  |
| CC(C)CCCC(C)CCO (stereo not given) | inactive |  |
| O=S(=O)(O)CCC(F)(F)C(F)(F)C(F)(F)C(F)(F)C(F)(F)C(F)(F)C(F)(F)C(F)(F)F | inactive |  |
| CCOC(C=C(C)CCC=C(C)C)OCC |  | 29.8 µM (active) |
| OCC(F)(F)C(F)(F)C(F)(F)CO | inactive |  |

| SMILES | outcome | AC50 |
| --- | --- | --- |
| CNS(=O)(=O)C(F)(F)C(F)(F)C(F)(F)C(F)(F)C(F)(F)C(F)(F)C(F)(F)C(F)(F)F | inactive | 1.99 µM (active) |
| CN(C(=O)C(F)(F)C(F)(F)C(F)(F)F)[Si](C)(C)C | inactive |  |
| O=C1C=CC(=O)N1c1ccc(Cc2ccc(N3C(=O)C=CC3=O)cc2)cc1 |  | 2.58 µM (active) |
| NC(=O)C(F)(F)C(F)(F)C(F)(F)C(F)(F)C(N)=O | inactive |  |
| CCN(CC)c1ccc(C=O)cc1 | inactive |  |
| Cc1ccc(S(=O)(=O)C(I)I)cc1 |  | 2.71 µM (active) |
| O=C=NCc1cccc(CN=C=O)c1 | inactive |  |
| COC(F)(C(F)F)C(F)(F)F (stereo not given) | inactive |  |
| NCC(F)(F)C(F)(F)C(F)(F)C(F)(F)C(F)(F)C(F)(F)F | inactive |  |
| OC(O)C(F)(F)C(F)(F)F | inactive |  |
| C[Si](Cl)(Cl)CCC(F)(F)C(F)(F)C(F)(F)C(F)(F)C(F)(F)C(F)(F)F | inactive | 2.48 µM (active) |
| CCN(CC)c1ccc(C=O)c(O)c1 | inactive |  |
| CCN(CC)c1ccc(N=Nc2ccccc2)cc1 | inactive |  |
| CC1=CC2C3C=CC(C3)C2C1C (stereo not given) | inactive |  |
| OCC(F)(F)C(F)(F)C(F)(F)C(F)(F)C(F)(F)C(F)(F)CO | inactive |  |
| O=S(=O)(O)CCC(F)(F)C(F)(F)C(F)(F)C(F)(F)F | inactive |  |
| CO[Si](C)(CCC(F)(F)C(F)(F)C(F)(F)C(F)(F)C(F)(F)C(F)(F)F)OC | inactive |  |
